# Counter-ions that a name gives are not always drawn.
# Tested on: Danio rerio larvae (5 dpf)
# Test: 1-h baseline activity (% time moving, periods 1-6) minus DMSO control (percentage points); higher = more locomotor activity than DMSO larvae
# Conditions: 10 µM; exposure time: 3 h pre-incubation + 3 h imaging
# Experimental: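 Wild-type 5 dpf zebrafish larvae (n=48 per drug, 96-well plates, 28.5 °C) were exposed to Tocris FDA-approved library compounds at 10 µM (0.1% DMSO) for 3 h before and 3 h during imaging. Images were taken every 6 s during visual (moving coloured lines) and acoustic stimuli, and larvae were tracked with the DeepLabCut-based Z-LaP Tracker. Each behavioural measure is the treated-group mean minus the DMSO vehicle control mean (n=844), in percentage points. This mapping covers compounds with 4-character plate codes.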
row,Structure (SMILES),1-h baseline activity
1,CN1C[C@H](C(=O)N[C@]2(C)O[C@@]3(O)[C@@H]4CCCN4C(=O)[C@H](Cc4ccccc4)N3C2=O)C[C@@H]2c3cccc4[nH]cc(c34)C[C@H]21 [Dihydroergotamine mesylate],1.07
2,C=CCN1C[C@H](C(=O)N(CCCN(C)C)C(=O)NCC)C[C@@H]2c3cccc4[nH]cc(c34)C[C@H]21 [Cabergoline],-9.92
3,Cc1cccc([C@H](C)c2c[nH]cn2)c1C [Dexmedetomidine hydrochloride],-27.3
4,C=C1C[C@@H]2[C@H](CC[C@]3(C)C(=O)CC[C@@H]23)[C@@]2(C)C=CC(=O)C=C12 [Exemestane],-19.5
5,CC[C@@H](C(N)=O)N1CCCC1=O [Levetiracetam],5.78
6,N[C@@H]1C[C@H]1c1ccccc1 [Tranylcypromine hydrochloride],-14.7
7,CC(O)(CS(=O)(=O)c1ccc(F)cc1)C(=O)Nc1ccc(C#N)c(C(F)(F)F)c1 (stereo unspecified) [Bicalutamide],3
8,CCN(C)C(=O)Oc1cccc([C@H](C)N(C)C)c1 [Rivastigmine tartrate],7.3
9,CC(C)C[C@H]1C(=O)N2CCC[C@H]2[C@]2(O)O[C@](NC(=O)[C@@H]3C=C4c5cccc6[nH]c(Br)c(c56)C[C@H]4N(C)C3)(C(C)C)C(=O)N12 [Bromocriptine mesylate],16.1
10,O=c1[nH]c2ccccc2n1C1CCN(CCCC(c2ccc(F)cc2)c2ccc(F)cc2)CC1 [Pimozide],-18.2
11,COc1cc2c(cc1OC)C1CC(=O)C(CC(C)C)CN1CC2 (stereo unspecified) [Tetrabenazine],-0.785
